Measurements published in PubChem BioAssay (NCATS).
Records with an inconclusive call do not appear. Calls of active or inactive are those of the source. The call rests on the fitted dose curve; in most records, active means well fitted inhibition curve with a large enough effect; inconclusive means small, poorly fitted or top-dose-only effect; inactive means flat fitted curve, though single readings scatter.

These compounds were tested on HEK293 (assay: Cytotoxic Profiling of Annotated Libraries Using Quantitative High-Throughput Screening (AID 1296008; further: nearly all actives have a fitted effect of over 60% in size)). Conditions: Five cell lines viability, CellTiter-Glo ATP luminescence, 48-72 h; max response: hits give low values.
Method in brief: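 Cells exposed to compounds for 48 or 72 hr at 37 degrees Celsius. Viability read as ATP-coupled luminescence with CellTiter-Glo after 10 min at room temperature.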
On the % scale 0 is the no-effect control and ±100 the full control effect.

Compound	max response
C/C(=C\CCC1(C)C2CCC(C2)C1(C)O)C(=O)O (centres undefined)	-6.56% (inactive)
CC(=O)O[C@@H]1c2c3c(cc(O)c2C(=O)O[C@@H]1C)O[C@@]1(C)[C@@H](O)C[C@H]2C(C)(C)C(=O)C=C[C@]2(C)[C@@H]1C3	-27.5% (inactive)
COc1ccccc1Oc1ccc(N(Cc2cccnc2)S(=O)(=O)CC(F)(F)F)cc1	4.88% (inactive)
CC(C)C(NC(=O)c1ccc2ccccc2n1)C(=O)NC(CC(=O)O)C(=O)COc1c(F)cccc1F (centres undefined)	-1.52% (inactive)
CC(C)=CCC[C@](C)(O)[C@H]1CC[C@]2(C)[C@@H]1[C@H](O)CC1[C@@]3(C)CC[C@H](O)C(C)(C)C3[C@@H](O[C@@H]3O[C@H](CO)[C@@H](O)[C@H](O)[C@H]3O[C@@H]3OC[C@@H](O)[C@H](O)[C@H]3O)C[C@]12C (some centres undefined)	4.3% (inactive)
C=CC[C@]12C[C@@H](OC)C(=O)C(OC)=C1O[C@@H](c1cc(OC)c3c(c1)OCO3)[C@@H]2C	-8.3% (inactive)
CC(C)O[C@@H]1O[C@H](CO)[C@@H](O)[C@H](O)[C@H]1O	1.2% (inactive)
C[C@@H]1CN(Cc2ncccn2)C[C@H]1c1nc2c(cnn2C2CCOCC2)c(=O)[nH]1	-4.3% (inactive)
CN[C@H](CC(C)C)C(=O)N[C@H]1C(=O)N[C@@H](CC(N)=O)C(=O)N[C@H]2C(=O)N[C@H]3C(=O)N[C@H](C(=O)N[C@H](C(=O)O)c4cc(O)cc(O)c4-c4cc3ccc4O)[C@H](O[C@H]3C[C@](C)(N)[C@@H](O)[C@H](C)O3)c3ccc(c(Cl)c3)Oc3cc2cc(c3O[C@@H]2O[C@H](CO)[C@@H](O)[C@H](O)[C@H]2O[C@H]2C[C@](C)(NCc3ccc(-c4ccc(Cl)cc4)cc3)[C@@H](O)[C@H](C)O2)Oc2ccc(cc2Cl)[C@H]1O	-5.83% (inactive)
